Experimental data published in PubChem BioAssay AID720511 (Broad Institute, 2013).
In all, about 350,000 compounds went through this assay and about 1,300 (0.37%) were called active.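 How the source made its calls: active means mean added fluorescence quench of at least 8% versus neutral control, with both replicates also reaching 8%; inconclusive means only one of the mean or replicate conditions met; inactive means mean below 8% and not both replicates reaching 8%.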 The sample as a whole holds a higher share of actives than the screen did.

Test: F508del CFTR correction, initial screen, CFBE line, single point (AID 720511);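 further: cells transiently co-express mutant CFTR-F508del with the halide-sensitive YFP; corrector assay measuring rescue of mutant channel to the surface after 24 h compound exposure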
Conditions: CFBE cells, YFP halide quenching, at 7.58 µM, stronger effect = higher value, % fluorescence drop versus neutral controls, stimulated with forskolin plus potentiator P3

Activity (quench increase), inactive:
COc1ccc(NC(=O)N(C)C[C@H]2OCCCC[C@H](C)Oc3ccc(NC(=O)NC4CCCCC4)cc3C(=O)N([C@@H](C)CO)C[C@@H]2C)cc1 -0.706%, Cc1ccc(S(=O)(=O)Nc2cccc3c2O[C@@H](CN(C)S(=O)(=O)c2ccc(C)cc2)[C@H](C)CN([C@@H](C)CO)C3=O)cc1 -1.75%, C[C@H](CO)N1C[C@H](C)[C@H](CN(C)Cc2ccc(C(F)(F)F)cc2)Oc2ccc(NS(C)(=O)=O)cc2C1=O 3.24%, CCOC(=O)C(C)Oc1cccc2c(=O)n(CC(=O)NCCc3ccc(OC)c(OC)c3)ccc12 (centres undefined) 2.66%, COc1ccc(S(=O)(=O)Nc2ccc3c(c2)C(=O)N([C@@H](C)CO)C[C@@H](C)[C@H](CN(C)C(=O)Nc2ccc(C(F)(F)F)cc2)OCCCC[C@@H](C)O3)cc1 -1.09%, CC(C)(C)[S@@](=O)N1Cc2cc(C(=O)N3CCOCC3)nc(-c3cccc(-c4ccc(C#N)cc4)c3)c2[C@H]1CCO 1.68%, CCOc1c2ccc(C(=O)NCc3ccc(OC(F)(F)F)cc3)cc2nn1C 0.909%, O=C(c1ccccn1)N1CC[C@@H]2[C@H]1c1cc(-c3ccccc3)ccc1N[C@@H]2CO -1.72%, CN(C)CCN1CCN(c2cc(-c3cccc(Cl)c3)nc3ccnn23)CC1 -1.38%, O=C(NCC[C@H]1CC[C@H](NC(=O)C2CC2)[C@@H](CO)O1)c1ccc(F)cc1 1.43%, CCCNC(=O)Nc1ccc2c(c1)C(=O)N(C)C[C@H](OC)[C@H](C)CN(Cc1cccnc1)[C@@H](C)CO2 -2.17%, CCCNC(=O)N1CC2(CN(C(=O)c3cnccn3)C2)c2c([nH]c3cc(OC)ccc23)[C@@H]1CO -0.147%, CCCC(=O)Nc1ccc2c(c1)OC[C@H](C)N(S(=O)(=O)c1cn(C)cn1)C[C@@H](C)[C@H](OC)CN(C)C2=O -4.43%, Cc1ccc(NC(=O)CN(C)CC(=O)Nc2cccc(F)c2)cc1[N+](=O)[O-] 1.68%, CO[C@@H](CN(C)S(=O)(=O)c1ccccc1)[C@H](C)CN(Cc1ccccc1Cl)[C@H](C)CO -3.7%, C[C@@H]1CCCCO[C@@H](CN(C)CC2CC2)[C@@H](C)CN([C@H](C)CO)C(=O)c2cc(NC(=O)Nc3cccc4ccccc34)ccc2O1 -0.347%, CC(C)CC#Cc1cnc2c(c1)C(=O)N([C@@H](C)CO)C[C@H](C)[C@@H](CN(C)S(=O)(=O)c1cn(C)cn1)O2 3.77%, COc1ccc(C(=O)N/N=C(\C)CC(=O)Nc2ccc(Cl)cn2)cc1 0.068%, C[C@H](CO)N1C[C@H](C)[C@H](CN(C)C(=O)Nc2ccccc2)Oc2ccc(NC(=O)C3CC3)cc2CC1=O 1.47%, COc1ccccc1-n1c(CNC(=O)c2ccccc2)nnc1SCC(=O)Nc1nnc(C)s1 2.1%, C/C=C/c1ccc2c(c1)O[C@@H](CN(C)C(=O)c1ccccn1)[C@H](C)CN([C@@H](C)CO)S2(=O)=O -2.18%, Cc1noc(C)c1NC(=O)Nc1ccc2c(c1)CC(=O)N([C@@H](C)CO)C[C@H](C)[C@@H](CN(C)CC1CCCCC1)O2 0.161%, COc1ccc2c3c([nH]c2c1)[C@H](CO)N(C(=O)c1ccccc1)CC31CN(C(=O)Nc2cccc(F)c2)C1 0.989%, CC(=O)Nc1cccc(-c2ccnc3c2CC(C)(C(=O)NCc2ccco2)O3)c1 (centres undefined) 7.38%, CCS(=O)(=O)N1CC2(CN(C(=O)c3ccc(F)cc3)[C@H](CO)c3c2c2ccc(OC)cc2n3C)C1 2.9%, COc1ccc(NC(=O)N(C)C[C@H]2Oc3cc(C#CCN(C)C)ccc3S(=O)(=O)N([C@@H](C)CO)C[C@@H]2C)cc1 -0.575%, COc1ccc(S(=O)(=O)Nc2ccc3c(c2)C(=O)N([C@H](C)CO)C[C@H](C)[C@@H](CN(C)Cc2ccc(-c4ccccc4)cc2)O3)cc1 1.93%, CC(C)CC#Cc1ccc2c(c1)O[C@@H](CN(C)C(=O)c1ccccn1)[C@@H](C)CN([C@H](C)CO)S2(=O)=O 0.306%, COCC(=O)Nc1ccc2c(c1)OC[C@@H](C)N(CCc1ccccc1)C[C@H](C)[C@@H](OC)CN(C)C2=O -4.64%, C[C@@H]1CCCCO[C@@H](CN(C)Cc2ccncc2)[C@H](C)CN([C@@H](C)CO)C(=O)c2cc(N(C)C)ccc2O1 -0.227%, CCCN1[C@H](C(=O)N2CCCCC2)[C@@H](CO)[C@@H]2Cn3c(ccc(-c4ccccc4F)c3=O)[C@@H]21 1.6%, COc1ccc(/C=C2\N=C3CCCN3C2=O)cc1 -1.7%, O=C(C[C@@H]1C=C[C@H](NC(=O)Nc2ccc3c(c2)OCO3)[C@H](CO)O1)NCc1ccccc1 4.6%, CCNC(=O)C[C@@H]1CC[C@@H](NC(=O)NC2CCCCC2)[C@H](CO)O1 3.72%, C[C@@H]1CCCCO[C@@H](CN(C)S(=O)(=O)c2ccccc2)[C@H](C)CN([C@H](C)CO)C(=O)c2cc(NC(=O)Nc3ccc4c(c3)OCO4)ccc2O1 0.334%, C[C@H](CO)N1C[C@H](C)[C@H](CN(C)C(=O)c2cccnc2)Oc2ncc(C3=CCCC3)cc2C1=O -0.608%

Activity (quench increase), active:
CC(C)(C)C(=O)OCc1nc(-c2ccc(O)c(O)c2)cs1 8.8%, COc1ccc(-c2c(C)cc3oc(=O)cc(-c4ccccc4)c3c2C)cc1OC 9.4%, Cc1cccc(C(=O)OCC(=O)NC(C)C2CC3CCC2C3)c1O (centres undefined) 25.6%, O=S(=O)(Cc1ccc(Cl)cc1Cl)c1ccc(Cl)cc1 12.1%, COc1cccc(-c2cnc3c(NC(C)=O)cc(-c4cc(F)ccc4OC)cn23)c1 9.31%, CCOC(=O)c1c(NC(=O)CN2C(=O)NC3(CCC(C)CC3)C2=O)sc(C)c1CC (centres undefined) 8.23%, CCCN1[C@H](C(=O)N2CCOCC2)[C@@H](CO)[C@@H]2Cn3c(ccc(/C=C/c4ccccc4)c3=O)[C@@H]21 9.23%, Oc1cccc(/C=N/Nc2ccc(Cl)nn2)c1O 13.3%, CC(=O)Nc1ccc(Nc2c3ccccc3nc3ccccc23)cc1 10.8%
